This is an account of results in PubChem BioAssay (NCATS).

The target in assay [1] is Lysosomal acid glucosylceramidase (Homo sapiens) (UniProt P04062). Nature of the assay: Glucocerebrosidase-p2 (AID 348; in the data active means potency below about 10 µM; further: potency means the concentration at half of the fitted maximal effect). The settings on record: purified GBA, blue fluorogenic substrate, 40 min. An outline of the steps:
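Compounds titrated from 0.6 nM upwards against 0.2 nM enzyme in pH 5.9 citric acid/KH2PO4, taurocholate, tween-20; blue fluorogenic substrate 80 uM, 40 min room temperature, stopped and read Ex 365/Em 440 for AC50.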

The nature of assay [2]: AP1 Signaling Pathway (AID 357).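 Further: ME-180 reporter cells stimulated with EGF at its EC50 level; on the % scale 0 is the no-effect control and ±100 the full control effect.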 The conditions noted are these: ME-180 AP-1-bla reporter, EGF-induced, beta-lactamase ratio, 5 h; at 7.69 µM (top of the series) unless noted. An outline of the steps:
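Cells are seeded overnight, exposed to compound titrations and an EC50 level of EGF for 5 hours at 37 °C, then loaded with CCF4 dye for 2.5 hours. Beta-lactamase activity under the AP-1 element is read as a blue/green ratio.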

Assay [3] deals with Cytochrome P450 1A2 (Homo sapiens) (UniProt P05177). The assay can be described thus: p450-cyp1a2 (AID 410; calls by dose curve; further: potency means the concentration at half of the fitted maximal effect). The settings on record: recombinant CYP1A2, luciferin-ME demethylation, luminescence; series mostly up to 57 µM. The essentials: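 20nM CYP1A2 with 100uM Luciferin-ME (at Km) in 100mM KPO4; compound preincubated 10 min, NADPH regeneration added, 60 min at room temperature. Luciferin quantified by luminescence after detection reagent; normalized to 57 uM furafylline.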
Cytochrome P450 1A2 (Homo sapiens), sequence (P05177 whole entry, looked up): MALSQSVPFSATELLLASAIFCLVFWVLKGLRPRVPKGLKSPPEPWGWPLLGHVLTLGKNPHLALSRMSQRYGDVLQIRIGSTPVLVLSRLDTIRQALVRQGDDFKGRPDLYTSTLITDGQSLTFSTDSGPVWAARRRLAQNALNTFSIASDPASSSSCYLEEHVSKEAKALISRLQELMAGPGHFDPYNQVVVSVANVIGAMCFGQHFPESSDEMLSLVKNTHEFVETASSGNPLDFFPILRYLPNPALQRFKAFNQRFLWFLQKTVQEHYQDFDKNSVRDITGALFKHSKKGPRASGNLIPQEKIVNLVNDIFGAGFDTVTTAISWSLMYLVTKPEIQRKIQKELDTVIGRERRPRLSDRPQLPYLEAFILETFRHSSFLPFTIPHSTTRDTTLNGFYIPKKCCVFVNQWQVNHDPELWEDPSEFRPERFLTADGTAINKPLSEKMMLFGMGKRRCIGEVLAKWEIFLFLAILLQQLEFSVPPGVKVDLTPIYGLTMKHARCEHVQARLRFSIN

The nature of assay [4]: Stat Signaling Pathway (AID 446).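 Further: ME-180 cervical cancer cells given 40 pM IL-6 alongside compound; SIE-controlled beta-lactamase reporter measured as 460/530 nm FRET emission ratio; on the % scale 0 is the no-effect control and ±100 the full control effect.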 The conditions noted are these: ME-180 SIE beta-lactamase reporter, IL-6 stimulated, 5 h; at 7.69 µM (top of the series) unless noted. An outline of the steps: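 ME-180 SIE-bla cells; overnight plating; cpd + IL-6 40 pM, 5 h, 37 C; LiveBLAzer 2.5 h RT; 460/530 nm emission ratio. Normalized to 300 pM IL-6 and 125 nM JAK inhibitor controls.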

Assay [5] deals with Glucocorticoid receptor (Homo sapiens) (UniProt P04150). Nature of the assay: GR-EFC Redistribution (AID 451; calls by dose curve; further: potency means the concentration at half of the fitted maximal effect). The conditions noted are these: CHO-K1 GR-EFC translocation, beta-gal luminescence, 2 h. An outline of the steps:
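CHO-K1 cells stably expressing nuclear-localized β-gal enzyme acceptor and GR fused C-terminally to the enzyme donor fragment; ligand-driven nuclear translocation restores β-gal by complementation. Compounds titrated up to 46 uM final, 2 h at 37 °C; luminescence read.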

Assay [6] addresses Mitogen-activated protein kinase 10 (Mus musculus) (UniProt Q61831). Nature of the assay: JNK3 AlphaScreen Assay (AID 530).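 Further: kinase came from lysate of stimulated human HepG2 cells; signal reports phosphorylation of biotinylated GST-cJun 1-79 at Ser73 with 10 µM ATP; on the % scale 0 is the no-effect control and ±100 the full control effect.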 The conditions noted are these: JNK3 lysate, c-Jun phosphorylation; series mostly up to 57.1 µM. An outline of the steps: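 Inhibitors reduce antibody binding to phosphorylated biotin-cJun, lowering AlphaScreen luminescence. Lysates from HepG2 cells pre-activated by IL-1beta plus TNF-alpha supplied JNK3; compounds were titrated.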

In assay [7] the target is 3',5'-cyclic-AMP phosphodiesterase 4B (Homo sapiens) (UniProt Q07343). Nature of the assay: qHTS Assay for Inhibitors of PDE-IV (AID 607; active means well fitted activation curve with a large enough effect in the main read-out, with a control signal flat, not every such curve was filed as active; further: % of control where 0% means no effect). The settings on record: HEK293 ACTOne CNG channel cells, membrane potential fluorescence; series mostly up to 22.9 µM. The essentials: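 ACTOne HEK293 cells carry a modified cAMP-gated CNG channel and express endogenous PDE4; plated 1000 cells/well, compounds up to 22.9 uM final. Membrane-potential dye fluorescence (ex 535/em 590) was read; parental cells received 10 uM forskolin + 100 uM RO 20-1724.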
3',5'-cyclic-AMP phosphodiesterase 4B (Homo sapiens), sequence (Q07343 whole entry, looked up): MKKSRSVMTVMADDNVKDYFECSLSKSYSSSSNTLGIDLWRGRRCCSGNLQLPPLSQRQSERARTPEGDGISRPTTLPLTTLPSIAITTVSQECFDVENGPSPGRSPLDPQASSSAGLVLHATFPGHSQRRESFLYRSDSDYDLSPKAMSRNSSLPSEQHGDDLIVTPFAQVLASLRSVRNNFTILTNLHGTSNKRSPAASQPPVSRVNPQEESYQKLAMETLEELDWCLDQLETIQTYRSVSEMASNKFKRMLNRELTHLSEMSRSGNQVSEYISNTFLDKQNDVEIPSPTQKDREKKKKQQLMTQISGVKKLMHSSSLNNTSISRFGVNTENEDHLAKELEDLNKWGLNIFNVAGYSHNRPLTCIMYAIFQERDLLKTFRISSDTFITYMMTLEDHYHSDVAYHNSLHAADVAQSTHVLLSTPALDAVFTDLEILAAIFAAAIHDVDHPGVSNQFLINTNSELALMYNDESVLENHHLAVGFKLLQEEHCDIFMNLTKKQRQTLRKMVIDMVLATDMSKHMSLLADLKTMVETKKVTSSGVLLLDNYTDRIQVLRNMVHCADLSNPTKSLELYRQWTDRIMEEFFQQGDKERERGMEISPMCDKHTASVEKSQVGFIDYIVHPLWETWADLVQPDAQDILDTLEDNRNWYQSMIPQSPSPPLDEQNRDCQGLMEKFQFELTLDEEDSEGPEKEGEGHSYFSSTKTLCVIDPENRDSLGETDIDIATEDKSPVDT

A short description of assay [8]: Primary qHTS for small molecule stabilizers of the endoplasmic reticulum resident proteome: Secreted ER Calcium Modulated Protein (SERCaMP) assay (AID 1508630; active means well fitted curve in the direction sought with a large enough effect; an effect the other way counts as inactive or inconclusive; further: on the % scale 0 is the no-effect control and ±100 the full control effect). The settings on record: SH-SY5Y GLuc-SERCaMP (Gaussia luciferase released on ER calcium loss) secretion, thapsigargin, luminescence; series mostly up to 38.4 µM. The essentials: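 GLuc-SERCaMP-expressing SH-SY5Y cells, pretreated 16 h with compound, are challenged with thapsigargin to empty ER calcium stores; after 4 h, coelenterazine is added directly to the medium and luminescence is imaged.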

A short description of assay [9]: NFAT Signaling Pathway (AID 444). The settings on record: Jurkat NFAT-bla M1, carbachol, beta-lactamase ratio, 5 h; at 7.69 µM (top of the series) unless noted. The essentials: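 Jurkat cells carrying an NFAT-driven β-lactamase reporter and co-transfected muscarinic M1 receptor were treated with compound plus carbachol (1 uM final, an EC50 level) for 5 h at 37 °C. CCF4 loading followed for 1 h at RT; 460/530 nm ratio gave %activity.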

Assay [10] concerns the target Cytochrome P450 2C9 (Homo sapiens) (UniProt P11712). The assay can be described thus: qHTS Assay for Inhibitors and Substrates of Cytochrome P450 2C9 (AID 883; active means well fitted curve in the direction sought with a large enough effect; an effect the other way counts as inactive or inconclusive; further: potency means the concentration at half of the fitted maximal effect; nearly all actives have a fitted effect of over 60% in size). The conditions noted are these: recombinant CYP2C9, luciferin-H luminescence, 60 min; series mostly up to 57.1 µM. An outline of the steps: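 CYP2C9 deoxyluciferin hydroxylation, 37C, 60 min with NADPH regeneration; 10nM enzyme, 100uM Luciferin-H (KM). Glo detection reagent stopped reaction; luminescence normalized to sulphaphenazole (57uM) full inhibition.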

Assay [11] concerns the target Cytochrome P450 3A4 (Homo sapiens) (UniProt P08684). Nature of the assay: qHTS Assay for Activators of Cytochrome P450 3A4 (AID 885; active means well fitted curve in the direction sought with a large enough effect; an effect the other way counts as inactive or inconclusive; further: nearly all actives have a fitted effect of over 65% in size; further: potency means the concentration at half of the fitted maximal effect). The conditions noted are these: recombinant CYP3A4, Luciferin-PPXE luminescence, 60 min; series mostly up to 57.1 µM. An outline of the steps:
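20nM CYP3A4 + 25uM Luciferin-PPXE (=KM), 200mM KPO4; cpd 10 min RT; NADPH regen, 60 min RT; stop w/ detection buffer, 20 min; luminescence. Normalized to 57 uM ketoconazole.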

Assay [12] has the same target. Nature of the assay: qHTS Assay for Inhibitors and Substrates of Cytochrome P450 3A4 (AID 884; active means well fitted curve in the direction sought with a large enough effect; an effect the other way counts as inactive or inconclusive; further: nearly all actives have a fitted effect of over 50% in size; further: potency means the concentration at half of the fitted maximal effect). The conditions noted are these: recombinant CYP3A4, Luciferin-PPXE luminescence; series mostly up to 57.1 µM. The essentials:
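20 nM human CYP3A4 with 25 uM Luciferin-PPXE (at KM) in 200 mM KPO4, preincubated 10 min with compound; NADPH regeneration started a 60 min RT reaction. Luciferin detected by luminescence, normalized to 57 uM ketoconazole as full inhibition.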

Assay [13] has as its target Glucocorticoid receptor (Homo sapiens) (UniProt P04150). Nature of the assay: GR-GFP Redistribution (AID 450;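 active means compounds whose dose series gives a full or clear partial fitted curve of increased nuclear translocation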; further: potency means the concentration at half of the fitted maximal effect). The conditions noted are these: U2OS GR-GFP nuclear translocation, laser cytometry, 2 h.
Assay [14] addresses Cytochrome P450 2C19 (Homo sapiens) (UniProt P33261). The assay can be described thus: qHTS Assay for Inhibitors and Substrates of Cytochrome P450 2C19 (AID 899; active means well fitted curve in the direction sought with a large enough effect; an effect the other way counts as inactive or inconclusive; further: potency means the concentration at half of the fitted maximal effect; nearly all actives have a fitted effect of over 60% in size). The conditions noted are these: recombinant CYP2C19, luciferin-H EGE luminescence; series mostly up to 57.1 µM. The essentials: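 In 50mM KPO4, the reaction held 5nM enzyme and KM-level (10uM) Luciferin-H EGE; it ran 60 min at 37C after NADPH regeneration and a 10 min compound preincubation. Luminescence values were scaled to 57uM ketoconazole as complete inhibition.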

Assay [15] in a line: qHTS Assay for Identification of Small Molecule Agonists for Hypoxia Response Element Signaling Pathway (AID 914; active means well fitted activation curve with a large enough effect in the signal ratio, with a control signal flat, not every such curve was filed as active; the % refers to the signal ratio; further: % of control where 0% means no effect). The settings on record: ME-180 (cervical carcinoma) HRE-bla reporter, beta-lactamase ratio, CoCl2, 17 h; activation: active compounds read high. The essentials:
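HRE-bla ME-180 cells with beta-lactamase reporter under hypoxia response element, compounds with EC50 CoCl2 for 17 hours at 37 C. CCF4 substrate, 460nm/530nm emission ratio gave %Activity; AC50 from titration series.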

Molecules are shown by their SMILES. A number with no mark means an inactive call. Results filed as inconclusive are left out. The source made the active and inactive calls. Unless noted, the call rests on the fitted dose curve; in most records, active means well fitted curve in either direction with a large enough effect (not every such curve was filed as active); inconclusive means small, poorly fitted or top-dose-only effect, or another doubt; inactive means flat fitted curve, though single readings scatter. Where only a bound is given, the exact number is not on record here.

Cytochrome P450 3A4 (Homo sapiens), sequence (P08684 whole entry, looked up): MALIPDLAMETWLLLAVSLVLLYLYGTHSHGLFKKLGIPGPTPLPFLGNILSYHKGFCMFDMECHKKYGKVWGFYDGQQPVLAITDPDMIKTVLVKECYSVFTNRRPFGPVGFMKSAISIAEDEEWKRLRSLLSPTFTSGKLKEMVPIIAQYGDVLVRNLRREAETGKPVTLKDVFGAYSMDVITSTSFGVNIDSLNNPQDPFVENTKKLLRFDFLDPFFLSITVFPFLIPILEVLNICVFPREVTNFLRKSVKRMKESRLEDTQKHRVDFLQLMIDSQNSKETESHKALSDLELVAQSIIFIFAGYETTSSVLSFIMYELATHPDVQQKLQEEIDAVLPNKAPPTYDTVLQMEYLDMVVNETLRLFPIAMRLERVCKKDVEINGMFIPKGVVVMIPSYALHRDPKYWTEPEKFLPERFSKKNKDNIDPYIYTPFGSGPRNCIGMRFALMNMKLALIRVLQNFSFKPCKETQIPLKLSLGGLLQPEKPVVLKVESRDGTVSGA
Lysosomal acid glucosylceramidase (Homo sapiens), sequence (P04062 whole entry, looked up): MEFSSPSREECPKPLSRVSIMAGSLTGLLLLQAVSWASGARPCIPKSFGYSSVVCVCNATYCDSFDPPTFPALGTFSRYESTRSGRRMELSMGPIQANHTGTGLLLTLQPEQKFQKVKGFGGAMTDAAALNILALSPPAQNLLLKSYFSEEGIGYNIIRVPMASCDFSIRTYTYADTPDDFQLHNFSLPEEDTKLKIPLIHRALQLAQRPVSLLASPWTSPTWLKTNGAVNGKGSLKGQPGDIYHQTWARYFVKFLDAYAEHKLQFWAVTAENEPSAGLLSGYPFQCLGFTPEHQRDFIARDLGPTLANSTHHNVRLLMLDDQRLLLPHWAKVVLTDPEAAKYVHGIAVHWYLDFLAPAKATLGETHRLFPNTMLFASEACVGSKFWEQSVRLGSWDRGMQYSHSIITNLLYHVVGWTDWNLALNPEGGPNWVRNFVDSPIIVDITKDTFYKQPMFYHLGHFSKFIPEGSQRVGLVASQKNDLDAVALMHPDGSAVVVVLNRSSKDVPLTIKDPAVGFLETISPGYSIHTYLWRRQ
Glucocorticoid receptor (Homo sapiens), sequence (P04150 whole entry, looked up, the tested form may be a part): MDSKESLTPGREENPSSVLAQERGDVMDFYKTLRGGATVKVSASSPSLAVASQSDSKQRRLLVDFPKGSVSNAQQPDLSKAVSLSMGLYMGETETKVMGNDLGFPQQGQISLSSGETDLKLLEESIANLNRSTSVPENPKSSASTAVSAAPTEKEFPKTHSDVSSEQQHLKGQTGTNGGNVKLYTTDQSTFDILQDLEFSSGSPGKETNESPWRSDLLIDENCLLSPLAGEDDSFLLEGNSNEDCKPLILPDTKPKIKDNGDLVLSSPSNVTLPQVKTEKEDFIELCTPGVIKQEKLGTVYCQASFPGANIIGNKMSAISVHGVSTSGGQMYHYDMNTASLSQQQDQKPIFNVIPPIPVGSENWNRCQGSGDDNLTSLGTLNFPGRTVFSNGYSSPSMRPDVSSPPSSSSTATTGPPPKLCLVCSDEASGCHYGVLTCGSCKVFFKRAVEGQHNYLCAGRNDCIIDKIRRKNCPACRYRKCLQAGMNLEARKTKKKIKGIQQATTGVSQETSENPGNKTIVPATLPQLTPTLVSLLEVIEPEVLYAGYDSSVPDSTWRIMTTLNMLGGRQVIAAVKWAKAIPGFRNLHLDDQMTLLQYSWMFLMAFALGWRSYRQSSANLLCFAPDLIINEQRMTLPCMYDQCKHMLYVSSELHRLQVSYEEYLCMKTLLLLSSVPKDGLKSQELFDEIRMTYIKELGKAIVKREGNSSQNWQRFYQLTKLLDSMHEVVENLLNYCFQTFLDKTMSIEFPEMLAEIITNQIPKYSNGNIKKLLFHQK
Cytochrome P450 2C9 (Homo sapiens), sequence (P11712 whole entry, looked up): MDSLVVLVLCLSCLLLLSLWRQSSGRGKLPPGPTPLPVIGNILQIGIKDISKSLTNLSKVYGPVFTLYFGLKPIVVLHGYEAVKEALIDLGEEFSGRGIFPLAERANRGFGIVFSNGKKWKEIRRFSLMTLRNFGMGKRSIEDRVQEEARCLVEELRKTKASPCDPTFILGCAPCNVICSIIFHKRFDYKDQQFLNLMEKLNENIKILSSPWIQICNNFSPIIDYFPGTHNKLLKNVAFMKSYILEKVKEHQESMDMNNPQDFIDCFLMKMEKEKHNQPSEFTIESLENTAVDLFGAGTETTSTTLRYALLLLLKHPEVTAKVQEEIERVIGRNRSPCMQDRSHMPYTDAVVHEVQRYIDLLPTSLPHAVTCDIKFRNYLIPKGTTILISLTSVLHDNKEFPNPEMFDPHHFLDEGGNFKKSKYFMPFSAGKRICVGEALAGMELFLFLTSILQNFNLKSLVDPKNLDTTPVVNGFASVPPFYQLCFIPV
Cytochrome P450 2C19 (Homo sapiens), sequence (P33261 whole entry, looked up): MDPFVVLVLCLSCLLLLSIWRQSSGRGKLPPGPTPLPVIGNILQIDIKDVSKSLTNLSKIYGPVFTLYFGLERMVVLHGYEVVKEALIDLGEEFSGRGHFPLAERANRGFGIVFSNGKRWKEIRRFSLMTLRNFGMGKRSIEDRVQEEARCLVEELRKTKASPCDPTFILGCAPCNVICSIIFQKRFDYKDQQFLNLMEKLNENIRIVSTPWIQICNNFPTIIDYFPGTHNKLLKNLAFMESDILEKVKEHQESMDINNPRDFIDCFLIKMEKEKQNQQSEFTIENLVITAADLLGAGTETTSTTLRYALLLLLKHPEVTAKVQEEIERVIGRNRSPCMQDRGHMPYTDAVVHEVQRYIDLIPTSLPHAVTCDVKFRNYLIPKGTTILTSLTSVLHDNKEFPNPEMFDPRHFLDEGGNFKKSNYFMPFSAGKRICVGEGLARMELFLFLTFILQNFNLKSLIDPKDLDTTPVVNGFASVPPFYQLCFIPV

As for `O=C(c1csnn1)N1CCC[C@@]2(CCN(c3ccncc3)C2)C1`, the Potency was more than 11.4 µM in assay [1] and more than 46 µM in assay [5]. Also, the activity change, negative = inhibition in [2] is 13.9%. The Potency result in [3], in [6] and in [7] was “inactive” each time. For the same compound, in assay [4], the activity, negative = inhibition is 8.6%. In addition, the result in assay [8] was inactive.
As to `O=C(c1ccco1)N1CCC[C@@]2(CCN(c3cccc(-c4ccccc4)c3)C2)C1`, the Potency in assay [1] is more than 11.4 µM; in assay [3], 15.8 µM (active); in assay [5], more than 46 µM; in assay [10] it was 5.01 µM (active). Besides, the figures for the activity change, negative = inhibition in assay [2] and in assay [9] were -1.52% and -22.9%, respectively. In addition, the activity, negative = inhibition in [4] was 3.03%. In addition, the result in [8] was inactive.
In the case of `CC(=O)N1CCC[C@@]2(CCN(c3ccccc3)C2)C1`, the Potency is more than 11.4 µM in assay [1] and more than 46 µM in assay [5]. Further, in assay [2], the activity change, negative = inhibition was -11%. In addition, the Potency entry in [3], in assay [6], in [7] and in assay [11] was “inactive” in each case. For the same compound, the activity, negative = inhibition in assay [4] is -6.46%. For the same compound, the outcome in [8] was inactive.
For `Cn1cccc1C(=O)N1CCC2(CCCN(c3ccccn3)C2)CC1`, the Potency in assay [1] was more than 11.4 µM; in assay [3], 20 µM (active); in assay [5], more than 46 µM. Further, the activity change, negative = inhibition in assay [2] is -9.86%. For the same compound, in [4], the activity, negative = inhibition was -6.89%. For the same compound, the Potency result in assay [6] and in assay [7] was “inactive” throughout. Also, in assay [8], the result was inactive.
As for `COC(=O)N1CCC2(CC1)CCN(c1ccccn1)CC2`, the Potency in assay [1] is more than 11.4 µM; in assay [5], more than 46 µM; in [11], 20 µM (active). Besides, the activity change, negative = inhibition in assay [2] was -8.66%. Moreover, the Potency result in assay [3], in assay [6], in [7] and in assay [12] was “inactive” throughout. For the same compound, the activity, negative = inhibition in assay [4] was -8.24%. For the same compound, the result in assay [8] was inactive.
Turning to `COc1ccccc1CCn1c(=O)c(-c2ccc(Cl)cc2)nc2cncnc21`, the Potency is more than 11.4 µM in [1]; 0.631 µM (active) in assay [3]; more than 9.22 µM in assay [13]; more than 46 µM in assay [5]; 3.98 µM (active) in [10]; 3.98 µM (active) in assay [12]. Moreover, the Potency in assay [14] was 0.398 µM (active). Moreover, the activity change, negative = inhibition in assay [2] is 10.2%. Besides, in assay [4], the activity, negative = inhibition was 6.76%. Further, the Potency result in assay [6], in assay [7] and in assay [11] was “inactive” each time. Besides, in [8], the outcome was inactive.
Consider `N#Cc1cccc(NC(=O)N2CCCC3(CCN(C(=O)c4cnccn4)CC3)C2)c1`, for which the results for the Potency in assay [1], in assay [3] and in assay [5] were more than 11.4 µM, 20 µM (active) and more than 46 µM, respectively. Also, the activity change, negative = inhibition in [2] was -1.03%; in assay [9], -9.23%. Further, in assay [4], the activity, negative = inhibition is 0.635%. For the same compound, the Potency result in assay [6] and in assay [11] was “inactive” each time. In addition, the activation in assay [15] was 0.071%. Besides, the result in assay [8] was inactive.
On to `Cn1cccc1C(=O)N1CCC2(CC1)CCN(c1cccc(-c3ccccc3)c1)CC2`, for which the Potency in [1] was more than 11.4 µM; in assay [3] it was 20 µM (active); in [5], more than 46 µM. In addition, the activity change, negative = inhibition was -12.9% in assay [2] and 16.5% in assay [9]. Moreover, the activity, negative = inhibition in [4] is -8.63%. Also, the Potency result in assay [7] is “inactive”. Moreover, the outcome in assay [8] was inactive.
